Results filed as inconclusive are left out. Calls of active or inactive are those of the source. How the source made its calls, unless noted: active means hit-call score of the fitted dose curve at least 0.9, where 1 is the maximum; inconclusive means response in the unintended direction; inactive means score below 0.9.
Read-out: xenobiotic metabolism (CYP1A1), CYP1A1 (gene 1543)
Experiment: CLD_CYP1A1_48hr: CellzDirect (CLD) Gene Expression Assay for xenobiotic metabolism (CYP1A1) at 48 hours (AID 2283705)
How it was run: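 Primary human hepatocytes from two donors dosed daily for two days at multiple concentrations, 0.2% DMSO vehicle; CYP1A1 mRNA induction at 48 h by qNPA chemiluminescence. Cytotoxicity noted by phase-contrast morphology.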

Chain of Glyceraldehyde-3-phosphate dehydrogenase (Homo sapiens) (P04406 whole entry, looked up): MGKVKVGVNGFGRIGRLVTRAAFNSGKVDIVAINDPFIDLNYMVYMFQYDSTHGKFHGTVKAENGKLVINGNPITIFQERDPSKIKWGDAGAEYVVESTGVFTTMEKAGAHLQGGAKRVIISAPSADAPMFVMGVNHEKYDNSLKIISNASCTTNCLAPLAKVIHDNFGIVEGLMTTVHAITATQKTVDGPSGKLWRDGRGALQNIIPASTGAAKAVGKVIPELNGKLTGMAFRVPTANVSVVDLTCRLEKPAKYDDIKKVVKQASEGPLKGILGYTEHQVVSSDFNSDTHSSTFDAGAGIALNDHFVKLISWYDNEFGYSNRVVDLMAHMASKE

SMILES	AC50	outcome
CCOP(=S)(OCC)SCn1c(=O)oc2cc(Cl)ccc21	13.9 µM (active)	
Cc1c(F)c(F)c(COC(=O)C2C(/C=C(\Cl)C(F)(F)F)C2(C)C)c(F)c1F (stereo unspecified)	20 µM (active)	
O=C(O)c1nc(Cl)ccc1Cl	4.17 µM (active)	
COC(=O)C=C(C)OP(=O)(OC)OC		inactive
COC(=O)N(OC)c1ccccc1COc1ccn(-c2ccc(Cl)cc2)n1	1.9 µM (active)	
C#CCOS(=O)OC1CCCCC1Oc1ccc(C(C)(C)C)cc1 (stereo unspecified)		inactive
CC(C)Oc1cc(-n2nc(C(C)(C)C)oc2=O)c(Cl)cc1Cl	4.01 µM (active)	
Fc1ccc(Oc2ccnc3cc(Cl)cc(Cl)c23)cc1		inactive
N#CC(CCc1ccc(Cl)cc1)(Cn1cncn1)c1ccccc1 (stereo unspecified)	2.53 µM (active)	
CCOc1cc(Oc2ccc(C(F)(F)F)cc2Cl)ccc1[N+](=O)[O-]	1.01 µM (active)	
COc1cnc(OC)n2nc(NS(=O)(=O)c3c(OCC(F)F)cccc3C(F)(F)F)nc12		inactive
CCc1nn(C)c(C(=O)NCc2ccc(C(C)(C)C)cc2)c1Cl	8.98 µM (active)	
CC1=C(C(=O)Nc2ccccc2)SCCO1	36.1 µM (active)	
CCCN(CCC)c1c([N+](=O)[O-])cc(S(N)(=O)=O)cc1[N+](=O)[O-]	28.9 µM (active)	
CC(C)C1(C)N=C(c2nc3ccccc3cc2C(=O)O)NC1=O (stereo unspecified)		inactive
CS/C(C)=N/OC(=O)N(C)SN(C)C(=O)O/N=C(\C)SC		inactive
O=C(Nc1ccccc1)Nc1ccnc(Cl)c1	10.8 µM (active)	

Read-out: Glyceraldehyde-3-phosphate dehydrogenase (Homo sapiens) (UniProt P04406)
Experiment: CLD_GAPDH_48hr: CellzDirect (CLD) Gene Expression Assay for Baseline Control (Glyceraldehyde 3-phosphate dehydrogenase) at 48 hours (AID 2283706);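 further: active means higher GAPDH mRNA than DMSO vehicle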
How it was run: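 Primary human hepatocytes dosed daily for two days with fresh chemical at multiple concentrations, 0.2% DMSO vehicle; GAPDH mRNA measured at 48 h by quantitative nuclease protection assay with chemiluminescence, fitted upward relative to DMSO as background control.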

SMILES	outcome
CC(Oc1ccc(Cl)cc1Cl)C(=O)O (stereo unspecified)	inactive
CNC(=O)ON=CC(C)(C)SC	inactive
CCON=C(CC)C1=C(O)CC(c2c(C)cc(C)cc2C)CC1=O (stereo unspecified)	inactive
CCOC(=O)CC(SP(=S)(OC)OC)C(=O)OCC (stereo unspecified)	inactive

Read-out: glucuronosyltransferase (UGT1A1), UGT1A1 (gene 54658)
Experiment: CLD_UGT1A1_48hr: CellzDirect (CLD) Gene Expression Assay for glucuronosyltransferase (UGT1A1) at 48 hours (AID 2283709);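 further: actives increase expression relative to DMSO so potency refers to induction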
How it was run: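 Human primary hepatocytes dosed daily for two days (0.2% DMSO vehicle), harvested at 48 h. UGT1A1 mRNA induction measured by quantitative nuclease protection assay with chemiluminescence; gain of signal versus DMSO; cytotoxicity flagged from morphology.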

SMILES	outcome	AC50
CCOP(=S)(OCC)SCn1c(=O)oc2cc(Cl)ccc21	inactive	
Cc1c(F)c(F)c(COC(=O)C2C(/C=C(\Cl)C(F)(F)F)C2(C)C)c(F)c1F (stereo unspecified)	inactive	
O=C(O)c1nc(Cl)ccc1Cl	inactive	
Cc1cc(Cl)ccc1OCC(=O)O	inactive	
CC(Oc1ccc(Cl)cc1Cl)C(=O)O (stereo unspecified)	inactive	
COC(=O)C=C(C)OP(=O)(OC)OC	inactive	
CO/C=C(/C(=O)OC)c1ccccc1Oc1cc(Oc2ccccc2C#N)ncn1	inactive	
Oc1ccccc1-c1ccccc1	inactive	
COC(=O)c1ccccc1C(=O)OC	inactive	
CC(C)Oc1cc(-n2nc(C(C)(C)C)oc2=O)c(Cl)cc1Cl	inactive	
CNC(=O)ON=CC(C)(C)SC	inactive	
Fc1ccc(Oc2ccnc3cc(Cl)cc(Cl)c23)cc1	inactive	
N#CC(CCc1ccc(Cl)cc1)(Cn1cncn1)c1ccccc1 (stereo unspecified)	inactive	
CCOc1cc(Oc2ccc(C(F)(F)F)cc2Cl)ccc1[N+](=O)[O-]		5.41 µM (active)
COc1cnc(OC)n2nc(NS(=O)(=O)c3c(OCC(F)F)cccc3C(F)(F)F)nc12	inactive	
CCON=C(CC)C1=C(O)CC(c2c(C)cc(C)cc2C)CC1=O (stereo unspecified)	inactive	
CC1=C(C(=O)Nc2ccccc2)SCCO1	inactive	
CCCN(CCC)c1c([N+](=O)[O-])cc(S(N)(=O)=O)cc1[N+](=O)[O-]	inactive	
COP(N)(=O)SC (stereo unspecified)	inactive	
CCOC(=O)CC(SP(=S)(OC)OC)C(=O)OCC (stereo unspecified)	inactive	
CC(C)C1(C)N=C(c2nc3ccccc3cc2C(=O)O)NC1=O (stereo unspecified)	inactive	
C=CCC1=C(C)[C@@H](OC(=O)[C@@H]2[C@@H](C=C(C)C)C2(C)C)CC1=O		7.38 µM (active)
CS/C(C)=N/OC(=O)N(C)SN(C)C(=O)O/N=C(\C)SC	inactive	
O=C(Nc1ccccc1)Nc1ccnc(Cl)c1		6.7 µM (active)

Tested on: not listed separately
Experiment: STM_H9_OrnithineISnorm_perc: Stemina devTOX quickPredict H9 human embryonic stem cell (hESC)-based Assay for Ornithine (ORN) Metabolite Biomarker, Normalized (AID 2283712; active means hit-call score of the fitted dose curve at least 0.9, where 1 is the maximum; inactive means score below 0.9;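 further: ornithine released into spent medium during last day measured by mass spectrometry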)
How it was run: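 H9 human embryonic stem cells kept pluripotent receive test chemical over 72 h, refreshed daily by media exchange. Media from the closing 24 h is deproteinized and analysed by UPLC-HRMS on an amide column; ornithine signal is scaled to labelled standard and vehicle.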

SMILES	AC50	outcome
COC(=O)N(OC)c1ccccc1COc1ccn(-c2ccc(Cl)cc2)n1	0.85 µM (active)	
C#CCOS(=O)OC1CCCCC1Oc1ccc(C(C)(C)C)cc1 (stereo unspecified)	3.33 µM (active)	
CO/C=C(/C(=O)OC)c1ccccc1Oc1cc(Oc2ccccc2C#N)ncn1		inactive
COC(=O)c1ccccc1C(=O)OC		inactive
CCON=C(CC)C1=C(O)CC(c2c(C)cc(C)cc2C)CC1=O (stereo unspecified)		inactive
CCc1nn(C)c(C(=O)NCc2ccc(C(C)(C)C)cc2)c1Cl	1.84 µM (active)	
CCOC(=O)CC(SP(=S)(OC)OC)C(=O)OCC (stereo unspecified)	76.9 µM (active)	
C=CCC1=C(C)[C@@H](OC(=O)[C@@H]2[C@@H](C=C(C)C)C2(C)C)CC1=O		inactive

Tested on: not listed separately
Experiment: STM_H9_CystineISnorm_perc: Stemina devTOX quickPredict H9 human embryonic stem cell (hESC)-based Assay for Cystine (CYSS) Metabolite Biomarker, Normalized (AID 2283713; active means hit-call score of the fitted dose curve at least 0.9, where 1 is the maximum; inactive means score below 0.9)
How it was run: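 H9 hESC, pluripotent; compound 72h, re-dosed q24h with medium change. Last-24h medium → 40% acetonitrile deproteinization → UPLC-HRMS. CYSS area / C13-CYSS standard, then % of 0.1% DMSO median.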

SMILES	AC50	outcome
COC(=O)N(OC)c1ccccc1COc1ccn(-c2ccc(Cl)cc2)n1	0.743 µM (active)	
C#CCOS(=O)OC1CCCCC1Oc1ccc(C(C)(C)C)cc1 (stereo unspecified)	2.42 µM (active)	
CO/C=C(/C(=O)OC)c1ccccc1Oc1cc(Oc2ccccc2C#N)ncn1		inactive
COC(=O)c1ccccc1C(=O)OC		inactive
CCON=C(CC)C1=C(O)CC(c2c(C)cc(C)cc2C)CC1=O (stereo unspecified)		inactive
CCc1nn(C)c(C(=O)NCc2ccc(C(C)(C)C)cc2)c1Cl	1.82 µM (active)	
CCOC(=O)CC(SP(=S)(OC)OC)C(=O)OCC (stereo unspecified)	86.9 µM (active)	
C=CCC1=C(C)[C@@H](OC(=O)[C@@H]2[C@@H](C=C(C)C)C2(C)C)CC1=O		inactive

— PubChem BioAssay (EPA / NIEHS)
